Rows were chosen to be rich in hits. Some 2.9% of all compounds tested hit in one or more screens of this group.
NadD inh: NadD (S. aureus) enzyme inhibition; purified NadD enzyme, colorimetric absorbance read-out; inhibition, % at 20 µM; hit rate 0.78% among 360,000; AID 602399; in the data active means inhibition above about 26%
PfGluPho inh: PfG6PD (Plasmodium falciparum) enzyme inhibition | PfGluPho enzyme, NADPH resazurin-diaphorase fluorescence | hit rate 0.78% among 350,000 | AID 504690 | inhibition, % at 20 µM;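 active means inhibition reaching at least a set limit at 20 µM in the primary screen, cut at about 59% in these data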;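 further: 0% = DMSO wells with substrate and 100% = DMSO wells lacking glucose-6-phosphate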
H9c2 protect: protects H9c2 cardiomyocytes from peroxide injury; hit rate 0.63% among 360,000; H2O2 injury protection, ATPLite, 2 h; AID 588492; protection from H2O2 cell death, % at 20 µM;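 active means compounds giving at least 50% protection of heart cells from peroxide-induced death in the single-dose screen, raw or plate-pattern-corrected value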;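 further: 0% = DMSO wells with peroxide and 100% = DMSO wells without peroxide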
APOBEC3A inh: human APOBEC3A DNA deaminase inhibition. P31941. recombinant A3A, FAM/TAMRA ssDNA deamination fluorescence. inhibition, % at 20 µM. hit rate 0.41% among 330,000. AID 493011;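 active means at least 40% inhibition at 20 µM here, with at most 30% in a related deaminase screen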;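 further: plate controls were A3A with DMSO for no effect and wells lacking A3A enzyme for full effect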
Target sequence (P31941 whole entry, looked up): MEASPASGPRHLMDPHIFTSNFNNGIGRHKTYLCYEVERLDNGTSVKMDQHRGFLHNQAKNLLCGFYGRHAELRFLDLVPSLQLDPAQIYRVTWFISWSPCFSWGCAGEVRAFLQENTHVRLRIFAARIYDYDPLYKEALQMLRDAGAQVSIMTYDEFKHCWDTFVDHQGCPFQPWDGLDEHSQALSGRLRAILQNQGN
A3G deaminase: blocks human APOBEC3G single-stranded DNA deamination | AID 493012 | hit rate 0.28% among 330,000 | recombinant A3G, ssDNA deamination FAM/TAMRA fluorescence | Q9HC16 | inhibition, % at 20 µM;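 active means inhibition of at least 40% at 20 µM, with no more than 30% in the related APOBEC3A deaminase screen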;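 further: plate controls were DMSO wells with A3G for no effect and wells lacking A3G enzyme for full effect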
Target sequence (Q9HC16 whole entry, looked up): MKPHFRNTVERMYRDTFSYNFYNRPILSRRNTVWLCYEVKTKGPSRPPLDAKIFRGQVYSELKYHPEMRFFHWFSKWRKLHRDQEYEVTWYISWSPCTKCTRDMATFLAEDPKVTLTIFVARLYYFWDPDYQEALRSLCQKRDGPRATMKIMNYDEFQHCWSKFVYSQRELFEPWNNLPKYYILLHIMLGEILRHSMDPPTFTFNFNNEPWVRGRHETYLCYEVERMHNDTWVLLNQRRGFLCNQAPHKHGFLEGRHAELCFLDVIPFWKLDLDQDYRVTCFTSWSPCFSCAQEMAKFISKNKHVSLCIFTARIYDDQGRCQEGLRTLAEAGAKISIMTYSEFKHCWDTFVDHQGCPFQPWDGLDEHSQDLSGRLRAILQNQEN
TAG inh: inhibitors of triacylglycerol accumulation; H9c2 cells, Nile Red lipid (TAG) fluorescence; cells loaded with 200 µM oleic acid; AID 651582; hit rate 0.66% among 230,000; inhibition, % at 12.5 µM;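 active means pattern-corrected inhibition of lipid staining of at least 50% with the nuclear-stain viability signal not falling by more than 50%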;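 further: 0% = DMSO wells and 100% = triacsin C control wells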
A3A conf: confirmation of human APOBEC3A DNA deaminase inhibitors; shares compounds with APOBEC3A inh; recombinant A3A, ssDNA deaminase UDG fluorescence assay; inhibition, % at 20 µM; hit rate 63% among 1,400;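 active means inhibition reaching a set limit, 80% of the first screen's cutoff, at 20 µM in any replicate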;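 further: plate controls were DMSO wells with A3A for no effect and wells lacking A3A enzyme for full effect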
UDG ctr A3A: counter-screen for APOBEC3A inhibitors: UDG; shares compounds with APOBEC3A inh; UDG counterscreen, FAM/TAMRA uracil oligo fluorescence; inhibition, % at 20 µM; 1,000 tested, under 10 active; AID 504714; call rule not given here
Numbers without * were called inactive.

`C[n+]1ccccc1N1CCN(c2ccccc2Cl)CC1` gave NadD inh 16, PfGluPho inh -5, H9c2 protect -4, APOBEC3A inh 60*, A3G deaminase 28 and A3A conf 26.
`CCCCn1c(N)c(-c2nc3ccccc3o2)c2c([N+](=O)[O-])nn(C)c(=O)c21` gave NadD inh 3, PfGluPho inh 3, H9c2 protect 4, APOBEC3A inh 53*, A3G deaminase 8, TAG inh -4 and A3A conf 1.
Screening Cc1ccc2nc(C)c3c(c2c1)COC3 returned NadD inh 1, PfGluPho inh 6, H9c2 protect 1, APOBEC3A inh 62*, A3G deaminase -5, A3A conf 0 and UDG ctr A3A 4.
Screening CCN(CC)C(=O)Cn1c(C)c(/C=C/c2cc[n+](C)cc2)c2ccccc21 returned NadD inh 14, PfGluPho inh -12, H9c2 protect -2, APOBEC3A inh 64*, A3G deaminase 17, TAG inh -9, A3A conf 62* and UDG ctr A3A -5.
COc1cc(OC)c(OC)cc1/C=N/n1c(-c2n[nH]c3c2CCC3)n[nH]c1=S was read as NadD inh 5, PfGluPho inh 55, H9c2 protect -6, APOBEC3A inh -6, A3G deaminase 39 and TAG inh 1.
For CC(C)CN(C(=O)COC(=O)C12CC3CC(CC(C3)C1)C2)c1c(N)n(Cc2ccccc2)c(=O)[nH]c1=O the results were NadD inh 4, PfGluPho inh -4, H9c2 protect -21, APOBEC3A inh 4, A3G deaminase 13 and TAG inh 9.
CN1/C(=C/c2cccc[n+]2C)Sc2ccccc21 was read as NadD inh 12, PfGluPho inh -3, H9c2 protect -17, APOBEC3A inh 62*, A3G deaminase 21, A3A conf 87* and UDG ctr A3A -1.
For CCOc1ccc(NC(C(=O)Nc2cccc(C(C)=O)c2)c2ccccc2)cc1 (stereo not drawn) the results were NadD inh 0, PfGluPho inh 13, H9c2 protect -10, APOBEC3A inh 43*, A3G deaminase -3, A3A conf -11 and UDG ctr A3A -3.
Screening Cc1ccc(N2C(=O)N(CC(=O)Nc3ccc(C)cc3[N+](=O)[O-])C(=O)C2C)cc1 (stereo not drawn) returned NadD inh -6, PfGluPho inh -8, H9c2 protect 3, APOBEC3A inh 1, A3G deaminase -9 and TAG inh 0.
`O=C(COC(=O)c1ccccc1Nc1cccc(C(F)(F)F)c1)NCc1ccco1` gave NadD inh 16, PfGluPho inh 10, H9c2 protect -13, APOBEC3A inh 42*, A3G deaminase 23, TAG inh -13, A3A conf 23* and UDG ctr A3A -2.
For O=C(NCc1ccc(F)cc1F)[C@@H]1CCCN1C(=O)[C@@H]1CCCN1 the results were NadD inh 0.
Screening COc1ccc(NC(=O)Cn2nnc(-c3ccccc3NC(=O)C3CC3)n2)cc1 returned NadD inh -7, PfGluPho inh -4, H9c2 protect -7, APOBEC3A inh -4 and A3G deaminase -4.
`O=C(COC(=O)CC1CCCC1)Nc1ccc(Br)cc1F` gave NadD inh 1, PfGluPho inh -4, H9c2 protect 3, APOBEC3A inh 0, A3G deaminase -1 and TAG inh -6.
`Cc1cccc(N2C(=O)CC(SC(=Nc3ccccc3)Nc3ccccc3)C2=O)c1` (stereo not drawn) gave NadD inh 2, PfGluPho inh 23, H9c2 protect -1, APOBEC3A inh 8, A3G deaminase 4 and TAG inh -9.
For Cc1ccc(NC(=O)c2ccccc2CCc2ccccc2)c(C)c1 the results were NadD inh 1, PfGluPho inh -9, H9c2 protect -5, APOBEC3A inh 100*, A3G deaminase 2 and A3A conf 4.
Screening CN1CCN(c2nnc(-c3ccccc3)c(-c3ccccc3)n2)CC1 returned NadD inh -1, PfGluPho inh 8, H9c2 protect -4, APOBEC3A inh 66*, A3G deaminase 14, TAG inh 0, A3A conf 27* and UDG ctr A3A -4.
`COc1ccc(NC(=O)COC(=O)c2cc3c(s2)CCC3)cc1` gave NadD inh -2, PfGluPho inh 11, H9c2 protect -11, APOBEC3A inh 41*, A3G deaminase 10, TAG inh -33, A3A conf 32* and UDG ctr A3A -2.
For O=C(O)c1cc2nc(-c3cccs3)cc(C(F)(F)F)n2n1 the results were NadD inh -1, PfGluPho inh -4, H9c2 protect 8, APOBEC3A inh 74*, A3G deaminase -12, TAG inh 20, A3A conf 50* and UDG ctr A3A -4.
CCN1CCN(c2cc(C(C)C)nc3c(-c4ccccc4)c(C)nn23)CC1 was read as NadD inh -10, PfGluPho inh 15, H9c2 protect 9, APOBEC3A inh -3, A3G deaminase -3 and TAG inh 45.
COC(=O)C1CN(C(=O)COc2ccccc2)c2ccccc2O1 (stereo not drawn) was read as NadD inh -4, PfGluPho inh -5, H9c2 protect -3, APOBEC3A inh 1 and A3G deaminase 0.
Screening CCOC(=O)C1(N(CC)CC)Sc2cc(C)ccc2NC1=O (stereo not drawn) returned NadD inh 0, PfGluPho inh 31, H9c2 protect -4, APOBEC3A inh -4, A3G deaminase -5 and TAG inh -24.
CC(NC(=O)c1ccccc1F)C1CC1 (stereo not drawn) was read as NadD inh -5, PfGluPho inh -16, H9c2 protect 0, APOBEC3A inh -6 and A3G deaminase -11.
For COc1ccc(N(CC(=O)NC2CC3CCC2C3)S(=O)(=O)c2ccc(C)cc2)cc1OC (stereo not drawn) the results were NadD inh 2, PfGluPho inh -4, H9c2 protect 1, APOBEC3A inh 2 and A3G deaminase -4.
For CCOC(=O)c1ccc(N2CSC3=C(C#N)C(c4ccc(OC)cc4OC)CC(=O)N3C2)cc1 (stereo not drawn) the results were NadD inh 3, PfGluPho inh 54, H9c2 protect -16, APOBEC3A inh 0, A3G deaminase 4 and TAG inh -1.
For COc1ccc(CCCc2nnc(SCC(=O)Nc3ccc(OC)cc3)o2)cc1 the results were NadD inh 10, PfGluPho inh 22, H9c2 protect -4, APOBEC3A inh 45*, A3G deaminase 16, TAG inh 17, A3A conf 71* and UDG ctr A3A 6.

Assay outcomes: PubChem BioAssay, Sanford-Burnham Center for Chemical Genomics
